Measured values as given in PubChem BioAssay.
The source made the active and inactive calls.

Columns and labels:
[1] = test system: Plasmodium falciparum Sir2 (PF13_0152, Sir2A); experiment: pfSir2 binders on small-molecule microarrays, primary screen, biochemical, small-molecule microarray, 635 nm fluorescence (AID 1098); conditions: small-molecule microarray binding, fluorescence 635 nm; higher = more signal;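 note: score merges spot fluorescence intensity with its signal-to-noise ratio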
[2] = small-molecule microarray binders of probe aDKK1, primary screen, biochemical, biotinylated probe, 635/667 nm fluorescence (AID 1099); conditions: higher = more signal;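 note: score merges 667nm spot fluorescence with signal to noise across triplicate slides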
[3] = small-molecule microarray binders of probe aCHRDL2, primary screen, biochemical, biotinylated probe, 635/667 nm fluorescence (AID 1100); conditions: higher = more signal
[4] = splicing luciferase reporter signal modulators, primary screen, spliceosome inhibition project, cell-based, HEK293, splice +/- reporter (AID 1101); conditions: luminescence, 24 h, higher = more signal, called active from +8 up or from −8 down;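 note: HEK293 cells carrying a splicing-competent luciferase reporter gene; test concentration not given here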
[5] = molecular target: Fibroblast growth factor 10 (Homo sapiens) (UniProt O15520); experiment: FGF10 binders on small-molecule microarrays, primary screen, biochemical, small-molecule microarray, 635 nm fluorescence (AID 1102); conditions: FGF10 binding, fluorescence 635 nm, higher = more signal
[6] = test system: glycogen synthase kinase-3 (GSK3A per assay name; protocol says GSK3B); experiment: GSK3 binders on small-molecule microarrays, primary screen, biochemical, small-molecule microarray, 635 nm fluorescence, GSK3A (AID 1103); conditions: small-molecule microarray binding, fluorescence 635 nm; higher = more signal; note: the record names both GSK3A and GSK3B
[7] = molecular target: Epidermal growth factor receptor (Homo sapiens) (UniProt P00533); experiment: EGFR binders on small-molecule microarrays, primary screen, biochemical, small-molecule microarray, 635 nm fluorescence (AID 1104); conditions: EGFR binding, higher = more signal;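 note: score merges 667 nm emission intensity with spot signal to noise over triplicate slides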
[8] = molecular target: Follistatin-related protein 3 (Homo sapiens) (UniProt O95633); experiment: FSTL3 binders on small-molecule microarrays, primary screen, biochemical, small-molecule microarray, 635 nm fluorescence (AID 1105); conditions: FSTL3 binding, higher = more signal;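 note: score merges emission near 667 nm and signal to noise per printed spot across three slides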
[9] = molecular target: Dickkopf-related protein 1 (Homo sapiens) (UniProt O94907); experiment: DKK1 binders on small-molecule microarrays, primary screen, biochemical, small-molecule microarray, 635 nm fluorescence scan (AID 1106); conditions: DKK1 binding, higher = more signal;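 note: score merges emission near 667 nm with signal to noise over three replicate slides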
[10] = test system: Inhibin beta A chain (activin A); experiment: INHBA (activin A) binders on microarrays, primary screen, biochemical, small-molecule microarray, 635 nm fluorescence scan (AID 1107); conditions: small-molecule microarray binding, higher = more signal;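 note: mouse activin A protein probed at 4.33 µg/mL on printed slides; score merges bound-protein fluorescence near 667 nm with spot signal-to-noise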
[11] = test system: Human papillomavirus type 1a protein E7 (residues 44-93); experiment: HPV1a E7 fragment binders on microarrays, primary screen, biochemical, small-molecule microarray, residues 44-93, 635 nm fluorescence (AID 1108); conditions: small-molecule microarray binding, fluorescence 635 nm; higher = more signal;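 note: E7 fragment applied at 1 µg/mL in TBST for 1 h at 4 C; score combines spot fluorescence with its signal to noise ratio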
[12] = modulators of HCV replicon luciferase signal, primary screen, HCV replication inhibitor project, Huh7 cells, luciferase reporter (AID 1109); conditions: 48 h, higher = more signal;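 note: huh7 hepatoma cells harbouring a luciferase neomycin HCV replicon reporter; luciferase luminescence as measure of HCV replicon replication; test concentration not given here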
[13] = molecular target: Left-right determination factor 2 (Homo sapiens) (UniProt O00292); experiment: LEFTY2 binders on small-molecule microarrays, primary screen, biochemical, small-molecule microarray, 635 nm fluorescence scan (AID 1110); conditions: LEFTY2 binding, higher = more signal
[14] = molecular target: Calmodulin-1 (Homo sapiens) (UniProt P0DP23); experiment: CALM1 binders on microarrays, EGTA buffer, profiling panel, biochemical, small-molecule microarray, Cy5-labelled CALM1 (AID 1111); conditions: Cy5-CALM1 binding fluorescence, higher = more signal;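 note: labelled calmodulin applied in Tris saline Tween buffer holding calcium plus EGTA and DTT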
[15] = molecular target: Calmodulin-1 (Homo sapiens) (UniProt P0DP23); experiment: calcium-bound CALM1 binders on microarrays, profiling panel, artefact control for SMM control-protein annotation, biochemical, small-molecule microarray, Cy5-labelled CALM1, plus calcium (AID 1112); conditions: Cy5-CALM1 binding fluorescence, higher = more signal;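 note: score merges spot fluorescence with signal to noise from triplicate slides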
[16] = small-molecule microarray binders of probe aWnt5a, primary screen, biochemical, biotinylated probe, 635/667 nm fluorescence (AID 1113); conditions: higher = more signal;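 note: score merges 667 nm fluorescence intensity with signal-to-noise per printed feature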
[17] = small-molecule microarray binders of probe aShh, primary screen, biochemical, biotinylated probe, 635/667 nm fluorescence (AID 1114); conditions: higher = more signal;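 note: probe is biotin-labelled aShh protein from a stem cell growth factor screen; measures binding of labelled protein to compounds printed on the slide; score merges feature fluorescence at 667 nm with signal-to-noise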
[18] = small-molecule microarray binders of probe aNog, primary screen, biochemical, biotinylated probe, 635/667 nm fluorescence (AID 1115); conditions: higher = more signal;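 note: probe is biotinylated aNog protein used at 0.15 µg/mL for 1 h at 4 C; z-score combines 667 nm fluorescence of each spot with its signal to noise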
[19] = molecular target: Torsin-1A-interacting protein 1 (Homo sapiens) (UniProt Q5JTV8); experiment: LAP1 binders from COS7 cell lysate, primary screen, small-molecule microarray, 635/667 nm fluorescence (AID 1116); conditions: COS7-hLAP1 lysate binding, 635 nm fluorescence, higher = more signal
[20] = molecular target: Alpha-bungarotoxin (Bungarus multicinctus) (UniProt P60615); experiment: alpha-bungarotoxin binders on microarray, profiling panel, artefact control for SMM control protein annotation, biochemical, small-molecule microarray, Alexa647 label, 635/667 nm fluorescence (AID 1117); conditions: alpha-BTX-A647 binding fluorescence, higher = more signal
Sequence of Alpha-bungarotoxin (Bungarus multicinctus) (P60615 whole entry, looked up): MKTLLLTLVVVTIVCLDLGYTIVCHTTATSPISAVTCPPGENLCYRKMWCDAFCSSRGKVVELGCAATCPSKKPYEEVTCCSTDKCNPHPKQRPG

Sequence of Torsin-1A-interacting protein 1 (Homo sapiens) (Q5JTV8 whole entry, looked up): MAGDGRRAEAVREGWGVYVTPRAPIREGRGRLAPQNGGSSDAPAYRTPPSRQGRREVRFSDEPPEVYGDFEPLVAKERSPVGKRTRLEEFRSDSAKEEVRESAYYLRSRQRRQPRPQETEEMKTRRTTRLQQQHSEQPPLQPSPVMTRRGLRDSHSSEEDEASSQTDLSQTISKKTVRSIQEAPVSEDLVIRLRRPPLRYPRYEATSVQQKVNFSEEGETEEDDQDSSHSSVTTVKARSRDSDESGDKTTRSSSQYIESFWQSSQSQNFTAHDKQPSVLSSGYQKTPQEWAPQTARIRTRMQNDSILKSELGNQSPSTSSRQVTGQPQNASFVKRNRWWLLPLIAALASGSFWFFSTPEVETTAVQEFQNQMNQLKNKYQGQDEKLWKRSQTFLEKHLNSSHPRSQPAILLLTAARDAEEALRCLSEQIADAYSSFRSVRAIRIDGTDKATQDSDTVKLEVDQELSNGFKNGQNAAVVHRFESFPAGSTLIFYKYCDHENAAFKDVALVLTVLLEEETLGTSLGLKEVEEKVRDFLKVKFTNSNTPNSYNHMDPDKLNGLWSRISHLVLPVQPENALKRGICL
Sequence of Follistatin-related protein 3 (Homo sapiens) (O95633 whole entry, looked up): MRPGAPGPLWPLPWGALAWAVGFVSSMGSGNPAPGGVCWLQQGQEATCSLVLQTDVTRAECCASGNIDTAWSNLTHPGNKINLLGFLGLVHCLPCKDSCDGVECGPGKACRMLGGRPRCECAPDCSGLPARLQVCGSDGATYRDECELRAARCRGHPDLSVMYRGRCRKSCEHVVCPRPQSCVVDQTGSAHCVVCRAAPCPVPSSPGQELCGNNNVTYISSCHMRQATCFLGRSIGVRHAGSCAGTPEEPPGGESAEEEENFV
Sequence of Left-right determination factor 2 (Homo sapiens) (O00292 whole entry, looked up): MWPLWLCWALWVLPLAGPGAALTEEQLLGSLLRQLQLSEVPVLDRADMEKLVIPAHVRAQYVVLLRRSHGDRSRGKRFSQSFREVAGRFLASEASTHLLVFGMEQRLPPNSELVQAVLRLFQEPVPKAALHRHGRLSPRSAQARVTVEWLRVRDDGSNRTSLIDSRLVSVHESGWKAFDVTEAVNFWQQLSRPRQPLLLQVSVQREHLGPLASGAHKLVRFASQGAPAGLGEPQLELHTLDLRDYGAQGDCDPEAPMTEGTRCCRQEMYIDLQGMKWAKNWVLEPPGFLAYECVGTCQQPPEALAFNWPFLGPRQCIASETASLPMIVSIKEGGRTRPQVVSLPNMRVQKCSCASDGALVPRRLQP
Sequence of Fibroblast growth factor 10 (Homo sapiens) (O15520 whole entry, looked up): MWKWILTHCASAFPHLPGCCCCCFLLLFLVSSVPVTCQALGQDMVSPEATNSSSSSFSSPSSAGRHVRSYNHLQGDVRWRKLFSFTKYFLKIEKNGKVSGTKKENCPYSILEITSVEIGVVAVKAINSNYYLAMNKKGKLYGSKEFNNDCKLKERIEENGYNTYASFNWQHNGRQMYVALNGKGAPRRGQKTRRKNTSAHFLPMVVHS
Sequence of Dickkopf-related protein 1 (Homo sapiens) (O94907 whole entry, looked up): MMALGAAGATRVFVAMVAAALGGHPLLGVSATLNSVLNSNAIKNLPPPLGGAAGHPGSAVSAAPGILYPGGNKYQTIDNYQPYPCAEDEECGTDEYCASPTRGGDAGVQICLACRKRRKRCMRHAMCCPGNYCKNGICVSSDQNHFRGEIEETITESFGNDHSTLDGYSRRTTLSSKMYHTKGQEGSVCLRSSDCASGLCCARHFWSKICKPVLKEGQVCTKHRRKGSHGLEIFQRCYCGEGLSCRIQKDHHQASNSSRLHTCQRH
Sequence of Epidermal growth factor receptor (Homo sapiens) (P00533 whole entry, looked up): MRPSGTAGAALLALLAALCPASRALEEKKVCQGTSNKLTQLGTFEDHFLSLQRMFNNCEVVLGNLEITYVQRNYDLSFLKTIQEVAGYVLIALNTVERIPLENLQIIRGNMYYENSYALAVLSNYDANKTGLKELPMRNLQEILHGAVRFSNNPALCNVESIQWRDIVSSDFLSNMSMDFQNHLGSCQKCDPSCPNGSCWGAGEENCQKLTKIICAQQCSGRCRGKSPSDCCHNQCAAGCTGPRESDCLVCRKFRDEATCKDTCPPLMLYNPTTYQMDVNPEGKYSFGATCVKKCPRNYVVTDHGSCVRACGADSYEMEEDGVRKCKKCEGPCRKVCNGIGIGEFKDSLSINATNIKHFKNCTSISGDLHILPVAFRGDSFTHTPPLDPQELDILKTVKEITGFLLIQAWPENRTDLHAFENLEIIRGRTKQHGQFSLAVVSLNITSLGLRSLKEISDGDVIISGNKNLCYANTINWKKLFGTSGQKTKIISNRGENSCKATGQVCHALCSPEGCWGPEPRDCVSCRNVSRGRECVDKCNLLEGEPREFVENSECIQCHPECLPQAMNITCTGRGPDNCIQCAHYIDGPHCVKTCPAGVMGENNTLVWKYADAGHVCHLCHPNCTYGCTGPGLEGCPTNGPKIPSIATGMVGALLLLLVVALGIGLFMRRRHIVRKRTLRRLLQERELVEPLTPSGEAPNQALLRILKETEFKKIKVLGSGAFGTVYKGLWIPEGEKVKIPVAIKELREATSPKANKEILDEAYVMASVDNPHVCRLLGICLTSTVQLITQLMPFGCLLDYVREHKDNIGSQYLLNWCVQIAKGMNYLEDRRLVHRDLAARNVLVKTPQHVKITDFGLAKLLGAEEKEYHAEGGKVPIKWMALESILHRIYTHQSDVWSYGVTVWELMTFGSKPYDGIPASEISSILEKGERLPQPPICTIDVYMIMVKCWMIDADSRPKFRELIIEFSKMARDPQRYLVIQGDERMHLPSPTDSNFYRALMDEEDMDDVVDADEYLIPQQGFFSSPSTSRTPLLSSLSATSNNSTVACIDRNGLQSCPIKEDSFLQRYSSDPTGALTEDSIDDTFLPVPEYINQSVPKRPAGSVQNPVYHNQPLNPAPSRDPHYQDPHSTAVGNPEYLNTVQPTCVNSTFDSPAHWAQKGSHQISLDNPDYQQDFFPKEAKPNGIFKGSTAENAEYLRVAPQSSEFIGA

Row | Compound | composite z-score [1] | composite z-score [2] | composite z-score [3] | z-score [4] | composite z-score [5] | composite z-score [6] | composite z-score [7] | composite z-score [8] | composite z-score [9] | composite z-score [10] | composite z-score [11] | z-score [12] | composite z-score [13] | composite z-score [14] | composite z-score [15] | composite z-score [16] | composite z-score [17] | composite z-score [18] | composite z-score [19] | composite z-score [20]
1 | O=C1O[C@H](c2ccccc2)[C@H](c2ccccc2)N2[C@H]1[C@@H](C(=O)Nc1nc3ccccc3s1)[C@]1(C(=O)Nc3ccccc31)[C@H]2c1ccccc1OCCO | 1.42 | 0.0289 | 0.505 | -0.539 (inactive) | 0.475 | 0.901 | -0.115 | 0.399 | -0.086 | 0.121 | 1.39 | -2.72 | 0.364 | 2.01 | 0.736 | -0.0405 | -0.0289 | -0.501 | 2.27 | 1.69
2 | C=CCNC(=O)[C@@H]1[C@H]2C(=O)O[C@H](c3ccccc3)[C@H](c3ccccc3)N2[C@H](c2ccc(OCCO)cc2)[C@@]12C(=O)Nc1ccc(C#CC3=CCCCC3)cc12 | 1.11 | -0.297 | -0.299 | -0.384 (inactive) | 1.17 | 1.21 | 0.39 | 0.882 | 0.586 | -0.621 | 0.0834 | -2.53 | 0.413 | 1.62 | 0.107 | -0.012 | 0.103 | 0.843 | 0.803 | 2.23
3 | C[C@]12C(=O)N(CCO)[C@@H]3C(=O)N(c4ccc(Cl)cc4)CC=CC31O[C@@H]1/C=C\CCCOC(=O)C12 (stereo not given in full) | -0.617 | -0.128 | 0.776 | 0.178 (inactive) | -1.04 | -1.31 | -1.51 | -1.03 | -1.53 | 0.847 | -0.576 | -0.445 | -1.59 | 0.409 | 0.186 | -0.18 | -0.154 | -0.153 | -0.759 | -0.181
4 | CC(C)(C)OC(=O)CC[C@@]1(C(=O)N2CCOCC2)N=C(c2ccc(OCCCO)cc2)O[C@@H]1c1ccccc1CN=[N+]=[N-] | 1.23 | 0.956 | 1.15 | 0.178 (inactive) | 1.28 | 0.818 | 0.234 | 0.488 | -0.0447 | 1.01 | 1.46 | 0.265 | 0.0254 | 2.04 | 0.742 | 0.281 | 0.0875 | 2.13 | 3.31 | 0.986
5 | CCOC(=O)C1=CCC(c2cccn2C(=O)OC(C)(C)C)N(S(=O)(=O)c2ccc(C)cc2)C1 (stereo not given) | 1.45 | 0.484 | 0.574 | -0.799 (inactive) | 0.404 | 1.3 | 0.698 | 0.922 | 0.0815 | 1.46 | 0.18 | -3.94 | 0.379 | 0.864 | 0.439 | -0.104 | 0.428 | 1.21 | 1.52 | 2.21
6 | COC(=O)[C@@]1(Cc2ccc(OC)cc2)[C@H]2c3cc(C(=O)N(C)C)n(Cc4c(CO)[nH]cc(C)c4=O)c3C[C@H]2CN1C(=O)c1ccccc1 | 0.258 | 0.899 | 0.731 | 0.323 (inactive) | -0.17 | 0.664 | 0.0854 | 0.128 | -0.14 | 0.779 | 0.784 | -1.37 | -0.0944 | 1.1 | 0.351 | 0.302 | 0.04 | -0.211 | 0.376 | 0.302
7 | C=C(/C=C\CNS(=O)(=O)c1ccc(C)cc1)[C@H](O)[C@H]1CCCN1S(=O)(=O)c1ccccc1[N+](=O)[O-] | 0.0251 | -0.142 | -0.55 | -0.465 (inactive) | 0.598 | 0.215 | 0.629 | 0.122 | 0.524 | 0.509 | -0.251 | -3.55 | 0.318 | -0.337 | -0.477 | -0.0405 | -0.138 | -0.219 | 0.612 | 0.293
8 | COC(=O)[C@]1(Cc2ccccc2N=[N+]=[N-])N=C(c2ccc(OCCCO)cc2)O[C@@H]1c1ccccc1CN=[N+]=[N-] | 0.843 | 2.44 | 1.13 | 2.71 (inactive) | 0.975 | 0.712 | 0.0466 | 0.315 | 0.236 | 1.1 | 1.37 | -3.42 | 0.112 | 0.149 | -0.529 | -0.148 | -0.0324 | 1.14 | 1.3 | 0.874
9 | [N-]=[N+]=NCc1ccccc1[C@H]1OC(c2ccc(OCCCO)cc2)=N[C@@]1(CCS(=O)(=O)c1ccccc1)C(=O)O | 0.94 | 0.224 | 0.906 | 0.436 (inactive) | 0.283 | 0.0448 | -0.371 | -0.0142 | -0.697 | 0.839 | 0.746 | -1.98 | -0.266 | 0.461 | -0.331 | -0.15 | -0.156 | -0.246 | 0.703 | -0.553
